This note sets out measurements from PubChem BioAssay (NCI).

What all share (experiment): NCI-60 one-dose screen, 48 h (100 = growth as untreated, 0 = no growth, -100 = all killed)
What all share (settings): 10 µM

Test [1] deals with HOP-92 NSCLC.
For test [2], the system named is 786-0 renal.
For test [3], the system named is MALME-3M melanoma.
Test [4] has as its system RXF 393 renal.
Test [5] deals with EKVX NSCLC.
In test [6] the test system is SN12C renal.
Test [7] deals with TK-10 renal.
Test [8] has as its system A498 renal.
For test [9], the system named is CCRF-CEM leukemia.
For test [10], the system named is RPMI-8226 leukemia.
Test [11] deals with OVCAR-8 ovarian.
Test [12] deals with OVCAR-5 ovarian.
Test [13] concerns OVCAR-4 ovarian.
Test [14] concerns SK-OV-3 ovarian.
The test system of test [15] is IGROV1 ovarian.
Test [16] deals with NCI/ADR-RES ovarian.
Test [17] concerns T-47D breast.
For test [18], the system named is MDA-MB-435 melanoma.
In test [19] the test system is MCF7 breast.
Test [20] has as its system HCT-116 colon.

Structures are written as SMILES. This is part of a sample that, as a whole, favours compounds with a hit. Of some 83,000 tested, about 20% had one in any assay.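 How to read the values: 0–100, growth inhibition (40 = 60% inhibited); 0, no net growth; -100 to 0, cell death (-40 = 40% of starting cells died; -100 = all dead).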 A number with no mark means an inactive call. Calls of active or inactive are those of the source. How the source made its calls: active means growth percent below 10; inactive means the rest.

Consider `CC(C)N=C([Se])NC(=O)c1cccs1`, for which the growth was 88.3% in [1]; 2.02% (active) in [2]; 102% in [3]; 21.6% in test [4]; 14.7% in test [5]; -21.4% (active) in [6]. Besides, the growth was 56% in test [7]; 36.6% in test [8]; 29.7% in test [9]; -4.48% (active) in test [10]; -36.8% (active) in test [11]; -22.6% (active) in test [12]. The growth in [13] was 83%; in [14], -17.3% (active); in test [15], 1.76% (active); in test [16], -27% (active); in [17], 79.4%; in test [18] it was 37.4%. Also, the growth in [19] is 1.79% (active); in test [20] it was 13.3%.

For `C[C@H]1[C@H](OC(=O)CCC(=O)Nc2cnccn2)O[C@@H]2OC3(C)CC[C@H]4[C@H](C)CC[C@@H]1[C@@]24OO3`, the growth in test [1] is 51.8%; in test [2] it was 53.6%; in test [3], 27.5%; in [4], 49%; in [5], 38.4%; in [6], 45.3%. The growth in test [7] was 42.2%; in test [8], 101%; in test [9], 35.4%; in [10], 21.5%; in test [11] it was 20.7%; in test [12] it was 35.2%. For the same compound, the growth in test [13] is 44.1%; in test [14] it was 77.4%; in test [15] it was 25.7%; in [16], 19.1%; in [17], 22.1%; in test [18], 16.1%. The growth in test [19] was 24.4%; in test [20], 14.6%.

For `COc1cc2cc(C(=O)N3C[C@@H](CCl)c4c3cc(OC(=O)N3CCN(C(=O)CCC(=O)N5CCN(C)CC5)[C@@H]5CSSC[C@@H]53)c3ccccc43)[nH]c2c(OC)c1OC`, the growth was 19.3% in test [1]; -80.9% (active) in test [2]; -99.3% (active) in test [3]; -91.2% (active) in [4]; -84.6% (active) in test [5]; -37.7% (active) in test [6]. Also, the growth in test [7] was 5.55% (active); in test [8], -10.8% (active); in [9], 25.2%; in test [10] it was 6.09% (active); in test [11] it was -32.1% (active); in test [12], -35.6% (active). For the same compound, the growth was -6.42% (active) in test [13]; 3.05% (active) in [14]; -50.7% (active) in [15]; -56.6% (active) in test [16]; 1.49% (active) in [17]; 3.09% (active) in test [18]. In addition, the growth in test [19] was -92.4% (active); in [20], -77.5% (active).

`COc1cc2cc(C(=O)N3C[C@@H](CCl)c4c3cc(OC(=O)N3CCN(C)[C@@H]5CSSC[C@H]53)c3ccccc43)[nH]c2c(OC)c1OC`: the growth in [1] is -40.2% (active); in test [2] it was -57.9% (active); in test [3], -92% (active); in [4] it was -93.8% (active); in [5] it was -86.3% (active); in test [6], -62.1% (active). The growth in test [7] is -28.4% (active); in test [8], -37% (active); in test [9], -23.1% (active); in test [10], -33.9% (active); in test [11], -30.2% (active); in [12], -20.4% (active). The growth in test [13] is -54.7% (active); in test [14], -26.3% (active); in [15] it was -61% (active); in [16], -56.1% (active); in [17], -11.8% (active); in [18], -65.9% (active). For the same compound, the growth in test [19] was -56.2% (active); in [20], -23.6% (active).

Take `CC[C@@]12CC(C(=O)OC)=C3Nc4cc5c(cc4[C@@]34CCN(C[C@H]3O[C@H]31)[C@@H]24)[C@@H]1[C@H](O5)[C@@H](O)[C@@]2(CC)CC(C(=O)OC)=C3Nc4cc(OC)ccc4[C@@]34CCN1[C@@H]24`: the growth in test [1] is 21.2%; in test [2] it was 22.2%; in test [3], 21%; in test [4], -37.8% (active); in test [5] it was 31.3%; in test [6], 27.1%. Moreover, the growth in [7] was 16.2%; in test [8] it was -15.3% (active); in [9] it was 15%; in [10], 0.732% (active); in test [11], 25.5%; in [12], 34.3%. Also, the growth in test [13] is 5.36% (active); in test [14], 14.4%; in [15] it was 2.51% (active); in test [16], 1.32% (active); in test [17], 25.7%; in [18], 9.48% (active). For the same compound, the figures for the growth in [19] and in test [20] were 2.22% (active) and -0.466% (active), respectively.

For the compound `C[C@H]1[C@H](OC(=O)CCC(=O)N(CCCc2cn(-c3ccc(CN4CCOCC4)cc3)nn2)CCNc2ccnc3cc(Cl)ccc23)O[C@@H]2OC3(C)CC[C@H]4[C@H](C)CC[C@@H]1[C@@]24OO3`, the growth in test [1] was -9.61% (active); in test [2] it was -65% (active); in test [3] it was -90% (active); in [4], 7.45% (active); in test [5], 49%; in test [6], 23.2%. Also, the growth in [7] was 48.8%; in test [8], 93.6%; in [9], 8.19% (active); in test [10] it was 3.71% (active); in [11], 19.4%; in test [12] it was 42.1%. For the same compound, the growth was 45.9% in test [13]; 74.2% in [14]; 38% in [15]; 26.1% in test [16]; 25.4% in test [17]; 18.4% in test [18]. The growth is 11.2% in test [19] and -8.13% (active) in test [20].

On to `C[C@H]1[C@@H](CC(=O)N[C@@H](Cc2coc3ccccc23)B(O)O)O[C@@H]2OC3(C)CC[C@H]4[C@H](C)CC[C@@H]1[C@@]24OO3`, for which the growth is -68.6% (active) in [1]; 16.5% in test [2]; -60% (active) in [3]; -88.4% (active) in test [4]; 7.62% (active) in [5]; -78.6% (active) in test [6]. Also, the growth in [7] is 16.5%; in [8] it was 36.6%; in test [9], -10.3% (active); in [10] it was -7.66% (active); in test [11], -6.75% (active); in test [12] it was -57.1% (active). The growth was 18.3% in test [13]; -22.9% (active) in test [14]; -16.1% (active) in test [15]; 27.6% in test [16]; -27.7% (active) in test [17]; -53.8% (active) in [18]. The growth in test [19] was 12%; in test [20], -85.3% (active).
